TEAD-YAP block: TEAD-YAP interaction inhibition; HEK-TIYL cells, TEAD-Gal4/YAP UAS-luciferase luminescence; inhibition, % at 9.12 µM; 640,000 compounds, 1.4% hits; in the data active = inhibition above about 32%;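 also: 0% = median of test compound wells and 100% = reference inhibitor wells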
MITF inh: human MITF inhibition, primary screen | O75030 | AlphaScreen MITF homodimerization, bead proximity signal | inhibition, % at 2.6 µM | 650,000 compounds, 0.91% hits; in the data active = inhibition above about 50%;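 also: 0% = vehicle wells with protein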
FBW7 activator: human FBW7 E3 ligase activation, primary screen; Q969H0; normalized activity (activation), % at 26.1 µM; 650,000 compounds, 0.13% hits; AlphaScreen FBW7–phospho-cyclin E peptide binding, activator screen; in the data active = normalized activity above about 1.9%;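 also: purified mutant Fbw7 with reduced substrate affinity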
GPR151 ag: human GPR151 activation; PathHunter beta-arrestin GPR151 cells, luminescence; activation, % at 11.2 µM; 650,000 compounds, 1% hits; AID 1508602; in the data active = activation above about 4.9%;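 also: 0% = median of compound wells and 100% = cells with positive control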
An asterisk follows results filed as active. This is a sample that favours compounds with a hit; in the whole collection about 3.5% have one here.

SMILES	TEAD-YAP block	MITF inh	FBW7 activator	GPR151 ag
COCCNC(=S)N/N=C/c1cc(OC)c(OC)cc1OC	-1	1	0	3
Cc1ccoc1C(=O)NCCNC(=O)c1occc1C	1	7	0	0
CCC(C(=O)Nc1ccc(F)cc1F)n1c2ccccc2c2nc(=O)cc(C)n21 (stereo unspecified)	-5	-10	0	-1
O=C(N/N=C/c1ccccn1)c1ccc([N+](=O)[O-])cc1Cl	-5	27	-1	2
CSc1ccccc1C(=O)NCc1ccc2c(c1)OCO2	-1	3	0	0
COc1cc(Nc2nccn3c(-c4cccc5ccccc45)cnc23)cc(OC)c1OC	16	-19	-1	3
COc1ccc(CC2(CO)CCN(Cc3ccc(CO)o3)CC2)cc1	-9	-6	0	-3
Oc1ccc(CCNc2nc(Nc3ccncc3)nc3c2ncn3-c2ccccc2)cc1	56*	-4	0	1
Clc1cccc(-c2cnc3ccc(NCCc4cccnc4)nn23)c1	94*	-1	2.0*	-1
O=C(/C=C/c1ccc(Cl)cc1)Nc1nnc(C(F)(F)F)s1	-6	-3	0	1
Oc1ccc(CNc2ccc(Cl)cn2)c2cccnc12	54*	31	-1	-1
O=C(NCc1cccc(C(F)(F)F)c1)c1ccc2nc(Nc3ccc(-n4ccnc4)cc3)sc2c1	11	-1	0	0
O=C(Nc1nc2ccccc2s1)c1ccc(C(=O)c2ccccc2)o1	36*	-11	0	-2
O=C(Nc1ccc(F)cc1)c1cc([N+](=O)[O-])ccc1Cl	33*	21	1	-2
O=C(O)C1Nc2c(Cl)cc(Cl)c(Cl)c2C2C=CCC12 (stereo unspecified)	9	58*	1	-1
CCOc1ccc(N2CC(C(=O)N3CCN(C(=O)C4CC(=O)N(c5ccc(OCC)cc5)C4)CC3)CC2=O)cc1 (stereo unspecified)	-24	-2	0	2
CCS(=O)(=O)N1CCC(NC(C)=O)(c2ccc(F)cc2)CC1	-7	-4	0	2
Cc1ccccc1NC(=O)c1cc(Cl)ccc1O	42*	-23	0	-7
CCN(CC)c1ccc(CNC(CC(=O)O)c2c[nH]c3ccccc23)cc1 (stereo unspecified)	10	-4	0	1
Cc1cc2cc3c(cc2c(C)n1)c1ccccc1n3C	63*	-8	0	-1
CC(=O)c1cccc(-c2nc(N)c3ncn(-c4ccsc4)c3n2)c1	56*	-7	0	0
CCOC(=O)c1c(N)sc(C(=O)Nc2ccc(C)c(Cl)c2)c1C	35*	3	0	-4
O=C(c1ccccc1)c1ccc2c(c1)C(=O)N(c1ccc(Cl)cc1Cl)C2=O	0	7	0	1
CCCCCCCC(=O)Nc1ccc(C(=O)Nc2ccc(O)c(C(=O)O)c2)cc1	-7	50	4.1*	0
COc1cccc2cc(C(=O)Nc3ccc(CC(=O)O)cc3)c(=O)oc12	72*	-11	0	-4
SMILES	TEAD-YAP block	MITF inh	FBW7 activator	GPR151 ag
COc1cc2nc(Nc3cnccn3)nc(Nc3cc(OC)c(OC)c(OC)c3)c2cc1OC	33*	15	0	1
O=C(NCCC1=CCCCC1)c1ccc2c(c1)NC(=O)C(CSCc1ccc(F)cc1Cl)N2 (stereo unspecified)	-5	5	0	2
CCN1C(=O)c2cccc3c(N4CCCC4)ccc(c23)C1=O	-5	-8	2.1*	-1
CC(C)(C)NC(=O)Cn1c(SCC(N)=O)nc2ccccc21	-51	19	2.0*	-3
C(=N\NC1=NCCCCC1)/c1c(-c2ccccc2)nc2sccn12	8	15	0	0
O=c1c2ccccc2cnn1-c1ccc(Cl)c(Cl)c1	-27	11	0	1
CCOC(=O)N1CCN(C(=O)C2CCN(c3nc4ccc(CC)cc4s3)CC2)CC1	11	-7	1	0
Cc1cccc(/C=N\NC(=O)c2ccc([N+](=O)[O-])cc2)c1O	62*	-7	-1	-1
Cc1nc(CC(=O)c2ccc(O)c(O)c2O)cs1	-15	79*	0	-1
O=C(c1cccc(F)c1)N1CCN(Cc2ccccc2[N+](=O)[O-])CC1	2	22	0	-1
Nc1ccc(NC(=O)CN2CCCCC2)cc1	6	2	2.0*	0
Cc1cc(C(F)(F)F)c(C#N)c(SCc2nnc(-c3ccccc3)o2)n1	41*	0	0	-2
c1cc(-n2cnc(N3CCOCC3)n2)ccc1Nc1cc2cc(-c3cn[nH]c3)ccc2cn1	92*	10	0	1
COc1ccc(/C=C\C(=O)Nc2c3c(nn2-c2ccc(Cl)cc2)CSC3)cc1OC	2	1	0	-2
COc1ccc(CCn2c(=S)[nH]c3nccnc3c2=O)cc1OC	40*	-1	0	0
CCNc1nccc(NCc2cccc(C(F)(F)F)c2)n1	37*	-3	0	1
COc1cccc(C2=Nn3c(nnc3-c3ccccc3)SC2)c1	10	5	1	0
O=C(NCc1cccs1)C1CCN(C(=O)Nc2ccc(Cl)cc2)CC1	-17	14	2.4*	0
CCOc1cccc(/C=N/NC(=O)c2cc(-c3cccc([N+](=O)[O-])c3)n[nH]2)c1O	60*	41	0	0
CO[C@H]1/C=C/O[C@@]2(C)Oc3c(C)c(O)c4c(O)c(c(/C=N\N5CCN(C)CC5)c(O)c4c3C2=O)NC(=O)/C(C)=C\C=C\C(C)[C@H](O)[C@@H](C)[C@@H](O)[C@@H](C)[C@@H](OC(C)=O)[C@@H]1C (stereo partly specified)	2	-14	0	-1
CCCCNCC(=O)Nc1ccccc1N1CCCCCC1	4	12	0	0
O=C1CC(c2ccccc2OCc2ccccc2)c2cc3c(cc2N1)OCO3 (stereo unspecified)	5	0	0	-1
CN1C(=O)/C(=C/c2ccc(SCc3ccco3)o2)SC1=S	-18	57*	-1	0
Cc1cc(C)cc(-n2c(C)cc(/C=C3/C(=N)N4C=CSC4=NC3=O)c2C)c1	21	8	0	0
CC(=O)NC(=S)Nc1sc2c(c1C#N)CCCCC2	66*	1	0	-2
SMILES	TEAD-YAP block	MITF inh	FBW7 activator	GPR151 ag
NNC(=O)c1ccc(OC2OCCOC2Oc2ccc(C(=O)NN)cc2)cc1 (stereo unspecified)	10	-3	0	3
CCOC(=O)c1[nH]c(=O)[nH]c1C(C1C(=O)CC(C)(C)CC1=O)C1C(=O)CC(C)(C)CC1=O	0	49	0	0
Cc1ccc(C(=O)/C=C/Nc2ccccc2O)cc1	4	-31	0	-2
COc1ccc(-c2nc(NCCN(C(C)C)C(C)C)c3ncn(C(C)C)c3n2)cc1	39*	-2	0	1
COc1ccc(CCNc2ncnc3sccc23)cc1	49*	-11	0	2
CC(C)CNC(=O)c1ccc(N2CC3CC(C2)c2cccc(=O)n2C3)c(NC(=O)c2cc3ccccc3oc2=O)c1 (stereo unspecified)	-2	-7	0	1
Cc1cc(NC(=O)CSc2nc3ccccc3c(=O)n2CCCN2CCCCC2)n[nH]1	84*	7	0	0
COCC(C)n1c(C)cc(C(=O)CSc2nc3ccccc3[nH]2)c1C (stereo unspecified)	40*	8	0	3
CCCN(C(=O)c1ccc(Cl)cc1)c1c(C)n(C)n(-c2ccccc2)c1=O	-6	3	3.2*	-1
O=C(NCc1nc2ccccc2[nH]1)c1cccc(-c2ccc(N3CCOCC3)nc2)c1	43*	3	0	4
C(=C\c1ccc2ccccc2n1)/c1cccnc1	77*	-30	-1	-8

Compound activity (PubChem)
